Screening results deposited in PubChem BioAssay by National Center for Advancing Translational Sciences (NCATS).
The entries come from a sample that favours hits as a whole.
Tb PFK block = inhibitors of T. brucei phosphofructokinase; T. brucei PFK, ADP-Glo luminescence; Potency, µM (doses to about 57.5 µM), inactives show top-dose activity, negative = inhibition, most hits filed as inhibitors; O15648; actives 0.17% (n = 330,000);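 further: potency means the concentration at half of the fitted maximal effect; 0% = uninhibited 1x PFK enzyme wells and -100% = no-enzyme wells; nearly all actives have a fitted effect of over 60% in size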
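1.25 nM PFK with 0.5 mM F6P and 0.1 mM ATP in 0.1 M TEA pH 8.0, 5 mM MgCl2, incubated 45 min at room temperature; ADP measured by ADP-Glo luminescence; compounds titrated up to 57 uM.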
Tb PGK inh = blocks T. brucei phosphoglycerate kinase; PGK/GAPDH coupled, Kinase-Glo luminescence, 60 min; actives 0.043% (n = 380,000); Potency, µM (titrated, usually from 57.5 µM), for inactives: top-dose activity change, negative = inhibition, usual class: inhibitors; further: potency means the concentration at half of the fitted maximal effect; nearly all actives have a fitted effect of over 60% in size
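Luminescent ATP detection (Kinase-Glo Plus) follows a 60-minute room-temperature incubation, with wells lacking PGK as controls. Buffer: 100 mM TEA (pH 7.6), 5 mM MgCl2, 0.01% Tween-20. Coupling enzyme GAPDH (100 nM final) supplies unstable 1,3-BPG in-well.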
Pin1 inhibitor = inhibitors of human Pin1; Pin1 FP peptide displacement, HiFluor488, 10 min; Potency, µM (doses to about 115 µM), inactives show top-dose activity, negative = inhibition, usual class: inhibitors; actives 0.009% (n = 390,000); AID 504891; active means well fitted inhibition curve with a large enough effect in the polarisation, with a control signal flat, not every such curve was filed as active; inconclusive means small, poorly fitted or top-dose-only effect, or effect the other way, or a change in a side signal; inactive means no such curve, though single readings can be large or run the other way; the % refers to the polarisation; further: potency means the concentration at half of the fitted maximal effect
PI4K2A inh = inhibitors of human PI4K2A. AID 1346378. purified PI4K2A, ADP-Glo luminescence, 1 h; hits give low values. actives 0.13% (n = 420,000). activity change, negative = inhibition, % at 76.9 µM; in the data active means activity change below about -50%; inconclusive means mostly about -30% to -49%;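 further: -100% = wells without enzyme as full effect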
Target sequence (Q9BTU6 whole entry, looked up): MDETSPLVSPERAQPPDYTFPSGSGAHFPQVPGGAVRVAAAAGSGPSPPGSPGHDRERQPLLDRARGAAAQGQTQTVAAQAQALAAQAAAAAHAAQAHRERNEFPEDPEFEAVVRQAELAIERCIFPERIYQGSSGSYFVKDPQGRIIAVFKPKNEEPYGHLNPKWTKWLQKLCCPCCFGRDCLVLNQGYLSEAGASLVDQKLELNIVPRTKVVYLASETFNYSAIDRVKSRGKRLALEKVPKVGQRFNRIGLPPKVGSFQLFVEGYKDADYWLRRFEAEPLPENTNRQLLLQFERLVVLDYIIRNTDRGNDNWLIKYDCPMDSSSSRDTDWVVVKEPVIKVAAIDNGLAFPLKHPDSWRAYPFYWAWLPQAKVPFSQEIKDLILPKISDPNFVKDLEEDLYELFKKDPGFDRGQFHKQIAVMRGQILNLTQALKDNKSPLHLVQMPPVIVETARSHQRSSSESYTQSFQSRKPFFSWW
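Compounds are screened against recombinant PI4K2A using PI as substrate and ATP, the latter dispensed at 300 microM. Reactions run one hour at ambient temperature before ADP-Glo detection; full inhibition defined by wells lacking enzyme.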
PI5P4K alpha inh = inhibitors of human PI5P4K alpha; PI5P4Kalpha enzyme, ADP-Glo luminescence, 60 min; hits give low values; max response, %; actives 1.2% (n = 330,000); active means max response of -50% or lower; inconclusive means between -30% and -50%; inactive means -30% or higher; further: value at the top dose of about 77 µM
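Quantitative HTS of the MLSMR library against PI5P4Kalpha with substrate. ATP added last at 5 microM final; room temperature, 60 minutes. Remaining ATP depleted, ADP converted and read as luminescence.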
The depositor's hits bear a star; i = inactive; ? = inconclusive; / = no result shown. Unless noted, the call rests on the fitted dose curve; in most records, active means well fitted curve in the direction sought with a large enough effect; inconclusive means small, poorly fitted or top-dose-only effect, or another doubt; inactive means no such curve, though single readings can be large; an effect the other way counts as inactive or inconclusive. Unless noted, on the % scale 0 is the no-effect control and ±100 the full control effect.

SMILES | Tb PFK block | Tb PGK inh | Pin1 inhibitor | PI4K2A inh | PI5P4K alpha inh
COc1ccc(/C=C2\C(=O)ON=C2c2ccccc2)cc1 | -2% | -2% | -10% | -1 | -53*
CCCCc1oc2ccc(NS(C)(=O)=O)cc2c1C(=O)c1ccc(OCCCN(CCCC)CCCC)cc1 | / | / | / | 0 | /
CCOc1ccc(-c2nc(S(=O)(=O)c3ccccc3)c(NC)o2)cc1 | -2% | 4% | -8% | 1 | -3
N#Cc1nc(NCC2CC2)nc(Nc2ccccc2)n1 | / | / | 2% | / | /
O=C(O)c1cc(O)c2c(c1)[C@@H]([C@H]1c3cc(C(=O)O)cc(O)c3C(=O)c3c(O[C@@H]4O[C@H](CO)[C@@H](O)[C@H](O)[C@H]4O)cccc31)c1cccc(OC3O[C@H](CO)[C@@H](O)[C@H](O)[C@H]3O)c1C2=O (stereo not given in full) | ? | ? | / | -26 | -89*
COC(=O)CNC(=O)CNC1(C(=O)NCCc2c[nH]c3ccccc23)CCCCC1 | / | / | / | 0 | /
O=C(NC1CCCCN(Cc2cccc(C(F)(F)F)c2)C1=O)c1ccc(Cl)cc1 (stereo not given) | / | / | / | 0 | /
CC(=O)Nc1ccc(N2CCCCC2)c(C(=O)Nc2cccc(C)c2)c1 | 1% | -2% | 2% | -3 | /
CCOc1ccc(/C=C2\SC(=S)N(NS(=O)(=O)c3ccccc3)C2=O)cc1OC | 2% | -11% | 6% | -4 | -5
COC(=O)[C@]12C[C@H](CC(=O)NCCCN3CCCC3=O)C(=O)N(Cc3ccc4c(c3)OCO4)C1=C[C@H](C(C)C)O[C@@H]2C1CC1 | / | / | / | -8 | /
O=C(NCC1COCCO1)c1ccc2nc(Cc3cccc(Cl)c3)oc2c1 (stereo not given) | 15µM* | -7% | -2% | -2 | 2
Cc1ccc(C(=O)O/N=C(\N)c2ccccn2)c(Cl)c1 | ? | ? | -9% | -70* | -62*
COc1ccc(N2CCN(CCCNC(=O)COc3ccc(F)cc3)CC2)cc1 | / | / | / | -4 | /
O=c1c(-c2ccc([N+](=O)[O-])cc2)coc2c(O)c(O)ccc12 | -18% | 8.9µM* | ? | 2 | -7
O=C(O)Cn1c(=O)n(Cc2ccc(Br)cc2F)c(=O)c2ccc(Cl)cc21 | / | / | / | 0 | /
NC(=O)C1CCN(c2ncc(-c3ccc4c(c3)OCO4)s2)CC1 | / | / | -12% | / | /
Cc1cc(O)c(C(=O)/C=C/c2ccccc2Br)c(=O)o1 | -3% | 3% | ? | 0 | -70*
C/C=C\C=C/C(=O)Nc1cccc(C2=NOC3(C2)C[C@@H](C(N)=O)N(C(=O)c2ccc(Cl)cc2)C3)c1 (stereo not given in full) | 1% | 4% | 9% | 0 | -66*
O=C(O)CCn1cc(/C=C2\SC(=S)NC2=O)c(-c2ccccc2)n1 | 1% | -9% | 6% | 5 | ?
O=C1OCC2OC(O)C(O)C(O)C2OC(=O)c2cc(O)c(O)c(O)c2-c2c(O)c(O)c3oc(=O)c4c(c(O)c(O)c5oc(=O)c2c3c54)-c2c1cc(O)c(O)c2O (stereo not given) | 0.95µM* | / | / | / | /
O=C(Nc1cc(Cl)ccc1F)C1CCCN(c2nnc(-n3cccc3)s2)C1 (stereo not given) | / | / | / | 1 | /
CSc1nc(O)c(C(c2ccccc2)c2c(O)nc(SC)[nH]c2=O)c(=O)[nH]1 | 0% | 1% | -5% | -3 | -53*
CCOc1ccc2nc(/N=C/c3nc(-c4ccc(Br)cc4)oc3O)sc2c1 | 0% | -7% | ? | -7 | -63*
C/C(=N\NC(=O)Cc1c[nH]c2ccccc12)c1ccc2ccccc2c1 | -5% | -7% | 5% | 0 | -53*
O=C(COC(=O)c1ccccc1)Nc1ncc([N+](=O)[O-])s1 | -12% | ? | / | -5 | -74*
COC(=O)[C@]12C[C@H](CC(=O)N3CCN(C(=O)c4ccco4)CC3)C(=O)N(Cc3ccc4c(c3)OCO4)C1=C[C@H](C(C)C)O[C@@H]2C1CC1 | / | / | / | 3 | /
CC(=O)N1CCN(c2nc(-c3ccc(Br)cc3)cs2)CC1 | / | / | -6% | / | /
CC(C)C[C@H](NC(=O)[C@H](Cc1ccccc1)NC(=O)c1cnccn1)B(O)O | / | / | / | 3 | /
Cc1cc2c(s1)c1cnn(Cc3ccc(C(F)(F)F)cc3F)c(=O)c1n2C | / | / | 0% | / | /
C=C(C)C(=O)Nc1cccc(C2=NOC3(C2)C[C@H](C(N)=O)N(C(=O)CC#N)C3)c1 (stereo not given in full) | ? | ? | 52% | ? | -20
